Active and inactive are the calls of the source. Calls follow the shape of the full dose curve.

Common to all, as to experiment: Confirmatory Screen for Target Class Profiling of Small Molecule Inhibitors of Methyltransferases (AID 1745852); as to activity change, negative = inhibition: % is scaled to controls: 0 for no effect and ±100 for the full control effect
Experiment [1] has as its target Catechol O-methyltransferase (Homo sapiens) (UniProt P21964). The note with it: MTase-Glo luminescence, SAH detection, recombinant enzyme; measured here: COMT max response; stronger effect = lower value.
Experiment [2] deals with Guanidinoacetate N-methyltransferase (Homo sapiens) (UniProt Q14353). The settings on record: MTase-Glo luminescence, SAH detection, recombinant enzyme; activity change, negative = inhibition: at 57.3 µM (top of the series) unless noted; series mostly up to 57.3 µM.
For experiment [3], the target named is Nicotinamide N-methyltransferase (Homo sapiens) (UniProt P40261). The settings on record: MTase-Glo luminescence, SAH detection, recombinant enzyme; measured here: NNMT max response; stronger effect = lower value.
Experiment [4] concerns the target Phenylethanolamine N-methyltransferase (Homo sapiens) (UniProt P11086). The note with it: MTase-Glo luminescence, SAH detection, recombinant enzyme; measured here: PNMT max response; stronger effect = lower value.
Potency is read from the fitted curve at half-maximal effect.

Sequence of Phenylethanolamine N-methyltransferase (Homo sapiens) (P11086 whole entry, looked up): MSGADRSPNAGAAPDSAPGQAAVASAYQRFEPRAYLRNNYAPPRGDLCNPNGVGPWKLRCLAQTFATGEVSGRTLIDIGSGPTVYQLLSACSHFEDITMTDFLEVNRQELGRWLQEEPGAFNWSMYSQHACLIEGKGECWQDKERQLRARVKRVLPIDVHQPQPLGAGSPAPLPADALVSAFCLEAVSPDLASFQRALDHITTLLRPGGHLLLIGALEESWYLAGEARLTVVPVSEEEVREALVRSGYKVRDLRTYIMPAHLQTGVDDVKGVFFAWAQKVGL
Sequence of Catechol O-methyltransferase (Homo sapiens) (P21964 whole entry, looked up): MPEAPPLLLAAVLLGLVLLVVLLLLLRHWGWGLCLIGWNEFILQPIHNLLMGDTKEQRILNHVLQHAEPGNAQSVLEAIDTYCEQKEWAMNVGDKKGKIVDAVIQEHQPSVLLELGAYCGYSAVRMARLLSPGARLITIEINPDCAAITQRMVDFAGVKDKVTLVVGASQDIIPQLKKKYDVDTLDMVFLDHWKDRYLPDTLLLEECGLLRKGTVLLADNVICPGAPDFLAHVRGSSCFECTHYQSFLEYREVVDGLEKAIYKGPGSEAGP
Sequence of Nicotinamide N-methyltransferase (Homo sapiens) (P40261 whole entry, looked up): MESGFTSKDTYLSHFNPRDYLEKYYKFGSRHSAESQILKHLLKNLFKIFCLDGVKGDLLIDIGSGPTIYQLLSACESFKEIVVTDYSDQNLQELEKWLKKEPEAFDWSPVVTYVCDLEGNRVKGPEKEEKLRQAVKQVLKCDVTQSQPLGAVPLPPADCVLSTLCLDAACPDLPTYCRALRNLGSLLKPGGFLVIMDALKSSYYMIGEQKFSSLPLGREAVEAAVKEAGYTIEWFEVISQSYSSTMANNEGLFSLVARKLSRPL

As for `CCCCN1C(=O)c2cc(C(=O)NCCc3ccccc3Cl)nn2CC1(C)C(=O)NC1CCCC1` (stereo not given), the values for the activity in experiment [1], in experiment [3] and in experiment [4] were 0.497%, -0.43% and -2.62%, respectively. The activity change, negative = inhibition in experiment [2] was 0%.
The matching figures for `COc1ccc(CNc2cc3c(cn2)CN(Cc2ccccc2)CCN3)cc1OC`: 2.46%, -32.8%, 1.92% and 0.935% [at 85.7 µM].
Turning to `CC(CNC(=O)c1nnn2c1c(=O)[nH]c1cc(F)ccc12)c1ccccc1` (stereo not given), the figures for the activity in experiment [1], in experiment [3] and in experiment [4] were -11.1%, -18.2% and -15.8%, respectively. For the same molecule, the Potency in experiment [2] is 0.271 µM (active).
For the molecule `Cn1c(=O)n(C)c2cc(S(=O)(=O)N3CCN(C4CCCCC4)CC3)c(Cl)cc21`, the activity in experiment [1] is -1.77%; in experiment [3], -10.5%; in experiment [4], -13.7%. For the same molecule, in experiment [2], the activity change, negative = inhibition amounted to 2.61%.
Regarding `COc1ccc(-c2nc3ccncc3[nH]2)cc1`, the activity was -92.6% in experiment [1], -106% in experiment [3] and -86.1% in experiment [4]. In experiment [2], the Potency was 12.4 µM (active).
As for `C[C@H]1CN(C(=O)c2nn(C)c3ccccc23)C[C@@H]1c1nc(-c2cccnc2)no1`, the activity was 15.6% in experiment [1], -94% in experiment [3] and 7.38% in experiment [4]. Also, the activity change, negative = inhibition in experiment [2] was 7.54%.
The matching figures for `CCCN1CCn2c3c(c4cc(OC)ccc42)CCN=C31`: -5.03%, -6.4%, -5.52% and -1.32%.
The matching figures for `O=C(N[C@H](C1CCNCC1)C1CC(O)C1)c1ccc2nccnc2c1` (stereo not given in full): -0.82%, 10.8%, 3.61% and 1.16%.
For the molecule `CCCCN1C(=O)c2cc(C(=O)Nc3cc(C)cc(C)c3)nn2CC1(C)C(=O)NC1CCCC1` (stereo not given), the activity in experiment [1] is -1.58%; in experiment [3], 1.44%; in experiment [4], -4.22%. Besides, the activity change, negative = inhibition in experiment [2] was 0%.
As for `Cc1cc(C)c(CNC(=O)c2cc(-c3cnn(C)c3C)cc3c2OCCN3C)c(=O)[nH]1`, the activity in experiment [1] was -62.4%; in experiment [3] it was -51.4%; in experiment [4], -75.2%. Besides, in experiment [2], the Potency was 39.3 µM (active).
Turning to `O=C(Nc1ccc2c(N3CCCC3)ncnc2c1)c1cc(F)ccc1Cl`, the results for the activity in experiment [1], in experiment [3] and in experiment [4] were -8.67%, -15.4% and -17.8%, respectively. Moreover, the activity change, negative = inhibition in experiment [2] was -7.52%.
The matching figures for `Cn1cc2c3c(cccc31)CN(C(=O)c1ccccc1F)CC2`: -1.46%, -50.7%, -0.857% and 8.53%.
On to `O=C(c1cc(-c2ccccc2)n[nH]1)N1CCc2c(nc(-c3ccccc3)[nH]c2=O)C1`, for which the activity in experiment [1] was 4.33%; in experiment [3] it was 3.92%; in experiment [4], 5.63%. Further, in experiment [2], the activity change, negative = inhibition stood at 7.17%.
The matching figures for `Cc1ccc(Cn2c(=O)c3ccccc3n3c(CCC(=O)NCCCN4CCC(C)CC4)nnc23)cc1`: 0%, -6.98%, 0% and 0%.
Regarding `O=C(CCc1nnc2n(Cc3ccc(Cl)cc3)c(=O)c3ccccc3n12)N1CCC(N2CCCCC2)CC1`, the activity was -4.51% in experiment [1], -21.6% in experiment [3] and 0.847% in experiment [4]. Besides, the activity change, negative = inhibition in experiment [2] is -0.992%.
In the case of `Cc1c(O)cc(O)c2c(=O)c(O)c(-c3ccc(O)c(O)c3)oc12`, the activity is -46.7% in experiment [1], -19.4% in experiment [3] and -17.7% in experiment [4]. In experiment [2], the Potency was 24.1 µM (active).
As to `Cc1nc(NC(=O)C2CC(=O)N(c3n[nH]c4cc(Br)ccc34)C2)sc1C` (stereo not given), the activity in experiment [1] is 11.1%; in experiment [3], -94.1%; in experiment [4], 7.69%. Further, in experiment [2], the activity change, negative = inhibition amounted to 3.17%.
The matching figures for `Cc1nccn1CCC1CCN(c2nccc(-c3ccccn3)n2)CC1`: 9.05%, 5.85%, 7.66% and 8.46%.
The matching figures for `Cc1ccc(Cn2c(=O)c3ccccc3n3c(-c4cccc(C)c4)nnc23)cc1`: -4.65%, -4.69%, -4.19% and 2.78%.
The matching figures for `O=C(O)c1ccc2c(c1)C1C=CCC1C(c1cccc(F)c1)N2` (stereo not given): -2.11%, 0.825%, -2.83% and 2.71%.
`CCCC1c2cccn2CCN1C(=O)Nc1ccccc1Br` (stereo not given): the activity is -6.73% in experiment [1], -13.8% in experiment [3] and -7.98% in experiment [4]. The activity change, negative = inhibition in experiment [2] is -3.12%.
The matching figures for `COc1cccc(NC(=O)Cn2c(=O)oc3cc(S(=O)(=O)N4CCCC4)ccc32)c1`: 3.1%, 4.37%, -58.7% and 0.138%.
`COc1ccccc1CNC(=O)C1(C)Cn2c(cc3ccccc32)C(=O)N1Cc1ccc(OC)c(OC)c1` (stereo not given): the values for the activity in experiment [1], in experiment [3] and in experiment [4] were 0%, -60.4% and -1.32%, respectively. Moreover, in experiment [2], the activity change, negative = inhibition was found to be 0%.
For `CCN(CCc1nc2ccc(C)cc2[nH]1)C(=O)c1ccccc1C1CCNC1` (stereo not given), the activity in experiment [1] is 6.01%; in experiment [3] it was 7.78%; in experiment [4], 8.18%. Moreover, the activity change, negative = inhibition in experiment [2] came to 8.24%.
The matching figures for `CCNc1nccc(N2CCC(CC(=O)NCC(C)C)CC2)n1`: -2.4%, -6.4%, -1.27% and -5.08%.
The matching figures for `COc1ccc(-c2nnn3c2nc(NCCc2ccc(OC)c(OC)c2)c2ccccc23)cc1`: -10.5%, -12.4%, -9.28% and -2.81%.
The matching figures for `CC(=O)Nc1cc(-c2cc(C(=O)NCc3cccnc3)c3c(c2)N(C)CCO3)ccn1`: -17.6%, -4.98%, -28.5% and -8.39% [at 85.7 µM].
Consider `COc1cccc(-c2ccccc2NC(=O)C2CCN(CC=C(C)C)CC2)c1`, for which the activity in experiment [1] is 0.831%; in experiment [3], -3.23%; in experiment [4], -3%. For the same molecule, in experiment [2], the activity change, negative = inhibition was determined as 3.69%.
The matching figures for `CCOc1cc(CNc2ccc(C(=O)O)cc2)ccc1OCc1ccccc1`: -41.3%, -22.2%, -2.65% and 0.912%.
The matching figures for `CCCn1c(C)cnc1CC1CCN(C(=O)NCc2ccc(OC)cc2)C1` (stereo not given): -4.22%, -3.34%, -1.44% and 6.2%.

Values taken from PubChem BioAssay (NCATS).
